From PubChem BioAssay come the findings set out here.

Inconclusive results are not listed. The source made the active and inactive calls.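 The calls were made as follows, unless noted: active = percent response above a set limit, the screen-wide mean plus 3 SD (cut at about 130% in these data); inactive = the rest.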

The nature of assay [1]: yeast TOR pathway RPL19A-GFP modulators, primary screen, cell-based, S. cerevisiae, multiplex flow cytometry (AID 1862; in the data active = percent of DMSO control GFP below about 86%;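 also: lower values mimic rapamycin by blocking the RPL19A rise seen in DMSO cells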). Conditions: S. cerevisiae RPL19A-GFP strain, flow cytometry fluorescence, 3 h; at 10 µM; stronger effect = lower value. (In general: A flow cytometer gives signals particle by particle.)
Assay [2] in a line: modulators of MEP2-GFP levels in yeast, primary screen, S. cerevisiae, multiplex flow cytometry (AID 1867;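 active = GFP response, as percent of the DMSO control, above the screen-wide mean plus 3 SD, about 139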;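 also: median GFP channel fluorescence of barcode-gated MEP2-GFP cells measured by flow cytometry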). Conditions: S. cerevisiae MEP2-GFP strain, 3 h, at 10 µM, stronger effect = higher value, 100% means same as DMSO wells.
Assay [3] can be described thus: modulators of CIT2-GFP expression in yeast, primary screen, S. cerevisiae, GFP fusion, multiplex flow cytometry (AID 1870).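 Also: barcoded CIT2-GFP strain pooled with four other GFP strains with rapamycin as positive control; median GFP fluorescence per well over plate mean of DMSO wells so 100% = DMSO.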 Conditions: 3 h, at 10 µM, stronger effect = higher value.
A short description of assay [4]: modulators of LAP4-GFP expression in yeast, primary screen, S. cerevisiae, multiplex flow cytometry (AID 1873;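 active = GFP signal, as percent of the solvent control, above the screen mean plus 3 SD, about 149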). To be noted: 3 h, at 10 µM, stronger effect = higher value.
A short description of assay [5]: modulators of AGP1-GFP expression in yeast TOR pathway, primary screen, cell-based, multiplex flow cytometry, S. cerevisiae (AID 1887;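 active = GFP signal above the screen-wide mean plus 3 SD, that is over about 124.5% of the solvent control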;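 also: AGP1-GFP fusion strain of S. cerevisiae within a five-strain barcoded multiplex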). To be noted: 3 h, at 10 µM, stronger effect = higher value.
Assay [6] is described as follows: inhibitors of CD8+ T cell-vesicle binding, pilot screen, LFA-1/ICAM-1 modulator project, MLPCN validation set, flow cytometry (AID 2523;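 active = response below a set limit, under 55% cells CD8-positive and vesicle-bound, and CD8 cells' 90th-percentile brightness under 279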;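 as to vesicle binding response: mean PE anti-B7-1 fluorescence of CD8+ cells relative to row control; 100% = QL9-loaded vesicles with DMSO vehicle in the same plate row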). Conditions: 2C mouse CD8+ T cells, at 7 µM, stronger effect = lower value; double positive events: measured here: CD8+/vesicle+ event percentage.
For assay [7], the target named is Integrin beta-1 (Homo sapiens) + Integrin alpha-4 (Homo sapiens) (UniProt P13612+P05556). In words: inhibition of HUTS-21 binding to VLA-4, pilot screen, VLA-4 allosteric modulator project, U937 cells, HUTS-21 mAb, flow cytometry, validation set (AID 2674;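 active = inhibition above 50%, about 3 SD of the validation set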;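 also: antibody binding induced by the VLA-4 ligand LDV present at three times its Kd; 0% = LDV ligand with antibody and no compound and 100% = antibody without LDV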). Conditions: HUTS-21 LIBS mAb binding, at 6.7 µM, stronger effect = higher value, binding induced by LDV ligand.
Assay [8] in a line: superoxide lowering in aged yeast cells, pilot screen, validation compound set (AID 2706;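 active = superoxide response below 65% of plate, a cut near 3 SD across the whole screen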;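 also: yeast exposed to compound for one week at 30 degrees C before staining; 100% = mean of all compound wells on the same plate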). To be noted: S. cerevisiae aging, superoxide DHE fluorescence; at 10 µM; stronger effect = lower value.
Assay [9] concerns the target Beta-adrenergic receptor kinase 1 (Homo sapiens) (UniProt P25098). Briefly: GRK2 binders displacing RNA aptamer, biochemical, validation, human GRK2, bead flow cytometry (AID 488806;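 active = aptamer binding inhibition above 30%, about 3 SD of noise from non-fluorescent compounds; inactive = inhibition at or below 30%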). To be noted: bead-bound GRK2, FAM-aptamer displacement, at 10 µM, stronger effect = higher value.
Assay [10] deals with Beta-2 adrenergic receptor (Homo sapiens) (UniProt P07550). In words: beta2AR agonists driving receptor internalization, pilot screen, cell-based, FAP fluorogen, flow cytometry, validation set (AID 504459;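 active = percent response above 42, roughly 3 SD of non-fluorescent test compounds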;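 also: agonist-driven loss of surface beta2AR via internalization measured by FAP dye flow cytometry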). To be noted: Am2.2-beta2AR cells, FAP surface receptor flow cytometry; at 10 µM; stronger effect = higher value.
Assay [11] concerns the target AP-2 complex subunit beta (Homo sapiens) (UniProt P63010). Briefly: inhibitors of arrestin peptide binding to AP2, pilot screen, biochemical, validation set, GST-AP2 beads, flow cytometry (AID 504541;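 active = inhibition above 54%, about 3 SD of non-fluorescent compounds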;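 also: AP2 carries R879A mutation and is captured from E. coli lysate; bead-bound FITC arrestin peptide fluorescence measuring arrestin peptide binding to AP2; 0% = DMSO wells and 100% = excess unlabeled arrestin peptide control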). Conditions: FITC arrestin peptide, at 10 µM, stronger effect = higher value, AP2 beta2 appendage fragment, R879A mutant.
The nature of assay [12]: yeast V-ATPase proton transport modulators, S. cerevisiae, pHLuorin, HTS validation (AID 504600; in the data active = response above about 15%;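 also: plate controls were DMSO for no effect and reference compound for full effect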). Conditions: S. cerevisiae pHLuorin cytosolic pH, at 10 µM, stronger effect = higher value.
In assay [13] the test system is anti-desmoglein-3 scFv antibody binding to human DSG3. Briefly: inhibitors of anti-DSG3 scFv binding to DSG3, pilot screen, biochemical, validation compound set, bead-based, flow cytometry (AID 588368;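 active = binding below the plate cutoff, the plate median minus 3 SD, with a reading above zero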;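 also: signal is the median channel fluorescence of bead-bound GFP antibody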). Conditions: Protein G beads, DSG3-Fc, scFv-GFP binding, at 10 µM, stronger effect = lower value.
Assay [14] can be described thus: inhibitors of fungal efflux pumps CDR1, CDR2, MDR1, pilot screen, validation compound set, multiplex, phenotypic (AID 588506;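 active = efflux inhibition above 0.42, the validation set average plus 4 SD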;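 also: Nile Red retained in cells so higher fluorescence means more efflux inhibition; 0 = negative control wells and 1 = enniatin B 25 µM full block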). To be noted: S. cerevisiae pump-expressing triplex, Nile Red efflux flow cytometry; at 10 µM; stronger effect = higher value; the pumps come from Candida albicans.
Assay [15] addresses ATP-binding cassette sub-family B member 6 (Homo sapiens) (UniProt Q9NP58). Briefly: ABCB6 transporter inhibitors, pilot screen, K562-ABCB6 cells, flow cytometry, validation set (AID 588550;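 active = inhibition above the screen-wide mean plus 3 SD, about 51%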;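 also: 0% = DMSO wells and 100% = benzethonium chloride 70 µM positive control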). Conditions: K562-ABCB6 porphyrin accumulation, 1 h, at 10 µM, stronger effect = higher value.
The nature of assay [16]: promoters of myeloid differentiation in arrested cells, primary screen, cell-based, GFP/MAC1 double positive, flow cytometry, validation set (AID 588685;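 active = differentiation response of at least 50%, scaled between solvent and reference control, from cells with both markers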;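 also: compound exposure lasts four days before antibody staining and flow analysis; 0% = DMSO wells and 100% = 5 µM fulvestrant positive control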). Conditions: ER-HoxA9 marrow cells, stronger effect = higher value, normalized: vehicle 0, fulvestrant 100.

Sequence of Beta-adrenergic receptor kinase 1 (Homo sapiens) (P25098 whole entry, looked up): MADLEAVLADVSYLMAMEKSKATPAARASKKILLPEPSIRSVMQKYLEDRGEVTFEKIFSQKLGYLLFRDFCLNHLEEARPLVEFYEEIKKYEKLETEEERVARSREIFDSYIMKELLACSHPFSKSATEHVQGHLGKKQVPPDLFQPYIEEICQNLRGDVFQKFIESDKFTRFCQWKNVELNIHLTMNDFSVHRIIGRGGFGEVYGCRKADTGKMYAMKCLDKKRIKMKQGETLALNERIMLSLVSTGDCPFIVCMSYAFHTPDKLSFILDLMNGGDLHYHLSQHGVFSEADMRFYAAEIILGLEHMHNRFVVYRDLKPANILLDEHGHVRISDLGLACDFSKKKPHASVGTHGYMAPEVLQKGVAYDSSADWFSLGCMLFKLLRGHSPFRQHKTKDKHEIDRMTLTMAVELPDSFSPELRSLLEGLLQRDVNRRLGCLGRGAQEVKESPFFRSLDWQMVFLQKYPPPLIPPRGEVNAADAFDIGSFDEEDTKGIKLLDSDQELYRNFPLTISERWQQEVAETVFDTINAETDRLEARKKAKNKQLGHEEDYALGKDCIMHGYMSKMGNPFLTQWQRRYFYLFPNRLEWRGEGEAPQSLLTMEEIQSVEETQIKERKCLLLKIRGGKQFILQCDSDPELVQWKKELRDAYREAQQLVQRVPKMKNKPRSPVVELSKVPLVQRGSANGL
Sequence of Beta-2 adrenergic receptor (Homo sapiens) (P07550 whole entry, looked up): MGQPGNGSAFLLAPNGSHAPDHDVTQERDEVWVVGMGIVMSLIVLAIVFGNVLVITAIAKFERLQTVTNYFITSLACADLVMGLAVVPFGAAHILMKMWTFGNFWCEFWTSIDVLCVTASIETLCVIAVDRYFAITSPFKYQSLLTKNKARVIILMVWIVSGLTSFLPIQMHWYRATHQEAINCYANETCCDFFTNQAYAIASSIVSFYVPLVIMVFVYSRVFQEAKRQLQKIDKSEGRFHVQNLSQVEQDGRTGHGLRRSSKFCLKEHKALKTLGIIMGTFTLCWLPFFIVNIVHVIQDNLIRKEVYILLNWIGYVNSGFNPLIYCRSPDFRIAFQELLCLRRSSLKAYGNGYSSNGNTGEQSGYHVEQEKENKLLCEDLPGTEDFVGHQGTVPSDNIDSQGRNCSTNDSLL
Sequence of Integrin beta-1 (Homo sapiens) + Integrin alpha-4 (Homo sapiens) (P05556 whole entry, looked up): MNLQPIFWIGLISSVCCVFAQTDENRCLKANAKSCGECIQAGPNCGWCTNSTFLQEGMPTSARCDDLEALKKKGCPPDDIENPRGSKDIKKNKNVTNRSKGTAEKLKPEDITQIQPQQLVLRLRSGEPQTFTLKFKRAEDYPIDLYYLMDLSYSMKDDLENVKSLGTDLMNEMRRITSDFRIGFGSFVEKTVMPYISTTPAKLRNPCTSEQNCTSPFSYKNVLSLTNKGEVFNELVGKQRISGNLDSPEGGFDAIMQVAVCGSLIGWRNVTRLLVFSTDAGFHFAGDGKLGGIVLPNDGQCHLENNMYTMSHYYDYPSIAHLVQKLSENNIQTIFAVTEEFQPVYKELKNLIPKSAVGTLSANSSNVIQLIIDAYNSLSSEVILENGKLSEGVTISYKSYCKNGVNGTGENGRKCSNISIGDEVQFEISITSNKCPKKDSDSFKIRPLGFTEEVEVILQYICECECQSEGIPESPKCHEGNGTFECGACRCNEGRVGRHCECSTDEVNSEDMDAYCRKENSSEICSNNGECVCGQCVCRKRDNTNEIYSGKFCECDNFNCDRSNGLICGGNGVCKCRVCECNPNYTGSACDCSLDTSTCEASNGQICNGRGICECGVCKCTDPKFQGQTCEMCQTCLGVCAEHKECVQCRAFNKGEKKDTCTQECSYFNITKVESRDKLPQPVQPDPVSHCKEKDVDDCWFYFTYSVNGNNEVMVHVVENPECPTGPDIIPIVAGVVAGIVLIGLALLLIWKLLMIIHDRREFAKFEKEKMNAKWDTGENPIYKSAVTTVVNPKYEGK
Sequence of Integrin beta-1 (Homo sapiens) + Integrin alpha-4 (Homo sapiens) (P13612 whole entry, looked up): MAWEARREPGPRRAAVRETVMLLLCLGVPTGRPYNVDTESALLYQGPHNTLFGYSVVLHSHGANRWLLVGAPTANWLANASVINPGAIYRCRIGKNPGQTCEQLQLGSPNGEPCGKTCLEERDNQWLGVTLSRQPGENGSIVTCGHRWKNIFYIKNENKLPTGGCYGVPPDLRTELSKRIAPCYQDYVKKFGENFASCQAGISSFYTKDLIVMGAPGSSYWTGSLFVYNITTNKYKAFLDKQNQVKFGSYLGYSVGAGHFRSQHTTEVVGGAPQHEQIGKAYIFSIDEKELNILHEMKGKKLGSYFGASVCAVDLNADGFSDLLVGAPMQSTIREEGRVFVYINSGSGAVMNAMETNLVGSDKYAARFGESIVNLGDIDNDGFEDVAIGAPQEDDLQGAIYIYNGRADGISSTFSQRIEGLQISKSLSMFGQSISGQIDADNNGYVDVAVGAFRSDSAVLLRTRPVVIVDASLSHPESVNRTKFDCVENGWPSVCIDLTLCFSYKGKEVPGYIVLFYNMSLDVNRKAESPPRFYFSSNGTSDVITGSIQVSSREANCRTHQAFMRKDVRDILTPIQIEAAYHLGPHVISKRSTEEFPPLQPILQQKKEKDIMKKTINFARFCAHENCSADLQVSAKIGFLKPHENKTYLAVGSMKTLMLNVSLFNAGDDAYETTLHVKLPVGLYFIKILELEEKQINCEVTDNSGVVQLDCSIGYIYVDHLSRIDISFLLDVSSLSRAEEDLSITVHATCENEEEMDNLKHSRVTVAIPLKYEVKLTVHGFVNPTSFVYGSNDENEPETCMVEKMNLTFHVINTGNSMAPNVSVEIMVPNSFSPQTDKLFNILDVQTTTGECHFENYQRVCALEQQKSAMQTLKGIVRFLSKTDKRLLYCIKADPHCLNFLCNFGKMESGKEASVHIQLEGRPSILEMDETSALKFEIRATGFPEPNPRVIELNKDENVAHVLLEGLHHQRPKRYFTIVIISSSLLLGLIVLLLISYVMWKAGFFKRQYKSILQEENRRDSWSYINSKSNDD
Sequence of AP-2 complex subunit beta (Homo sapiens) (P63010 whole entry, looked up, the tested form may be a part, one chain of several): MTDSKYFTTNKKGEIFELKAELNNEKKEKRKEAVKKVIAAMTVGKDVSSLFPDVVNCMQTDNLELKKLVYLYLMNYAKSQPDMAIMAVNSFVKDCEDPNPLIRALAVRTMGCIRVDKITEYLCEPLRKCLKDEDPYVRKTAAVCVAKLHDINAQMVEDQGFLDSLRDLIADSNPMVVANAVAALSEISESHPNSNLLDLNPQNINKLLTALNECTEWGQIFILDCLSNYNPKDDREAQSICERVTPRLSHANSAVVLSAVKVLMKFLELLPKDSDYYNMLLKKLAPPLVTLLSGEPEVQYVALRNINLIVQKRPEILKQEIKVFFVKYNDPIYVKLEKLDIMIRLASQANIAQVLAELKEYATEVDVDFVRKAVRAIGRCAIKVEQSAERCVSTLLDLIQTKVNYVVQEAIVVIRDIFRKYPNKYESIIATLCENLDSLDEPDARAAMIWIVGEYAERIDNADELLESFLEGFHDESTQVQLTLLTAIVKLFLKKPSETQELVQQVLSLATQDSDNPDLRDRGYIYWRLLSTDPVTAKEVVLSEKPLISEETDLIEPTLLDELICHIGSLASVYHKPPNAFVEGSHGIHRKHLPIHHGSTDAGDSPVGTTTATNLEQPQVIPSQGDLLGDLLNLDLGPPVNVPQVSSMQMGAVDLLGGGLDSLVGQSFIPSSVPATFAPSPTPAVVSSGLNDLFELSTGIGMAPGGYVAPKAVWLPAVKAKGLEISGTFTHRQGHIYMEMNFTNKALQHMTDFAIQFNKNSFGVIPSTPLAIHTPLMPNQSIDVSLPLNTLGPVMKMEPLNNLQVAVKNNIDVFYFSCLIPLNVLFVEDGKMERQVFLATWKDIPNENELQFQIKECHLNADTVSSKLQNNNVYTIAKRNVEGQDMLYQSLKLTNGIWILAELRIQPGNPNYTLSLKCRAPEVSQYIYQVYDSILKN
Sequence of ATP-binding cassette sub-family B member 6 (Homo sapiens) (Q9NP58 whole entry, looked up): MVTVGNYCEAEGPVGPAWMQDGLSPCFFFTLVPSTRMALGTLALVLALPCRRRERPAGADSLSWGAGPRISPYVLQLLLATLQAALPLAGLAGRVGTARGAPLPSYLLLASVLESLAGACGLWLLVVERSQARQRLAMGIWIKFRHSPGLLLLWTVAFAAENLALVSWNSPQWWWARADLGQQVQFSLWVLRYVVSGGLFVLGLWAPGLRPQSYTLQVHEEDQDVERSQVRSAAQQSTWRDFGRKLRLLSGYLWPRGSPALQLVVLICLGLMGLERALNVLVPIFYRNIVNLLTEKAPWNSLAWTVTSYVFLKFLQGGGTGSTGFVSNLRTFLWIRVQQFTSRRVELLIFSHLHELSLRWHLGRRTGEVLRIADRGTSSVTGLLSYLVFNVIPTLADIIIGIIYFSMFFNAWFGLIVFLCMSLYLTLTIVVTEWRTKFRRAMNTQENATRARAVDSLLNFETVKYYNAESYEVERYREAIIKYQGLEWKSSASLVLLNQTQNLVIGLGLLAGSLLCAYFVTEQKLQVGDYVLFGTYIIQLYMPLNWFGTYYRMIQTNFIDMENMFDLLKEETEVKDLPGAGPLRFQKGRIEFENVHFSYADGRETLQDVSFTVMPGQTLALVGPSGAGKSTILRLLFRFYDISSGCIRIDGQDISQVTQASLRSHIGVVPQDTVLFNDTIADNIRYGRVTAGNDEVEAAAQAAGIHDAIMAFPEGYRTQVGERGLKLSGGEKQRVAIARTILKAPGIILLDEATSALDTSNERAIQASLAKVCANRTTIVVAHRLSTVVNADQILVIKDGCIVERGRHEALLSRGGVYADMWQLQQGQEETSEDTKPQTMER

Take `Oc1[nH]c2ccccc2c1C1=NCCCC1`: the percent of DMSO control GFP in assay [1] was 102% (inactive). The GFP response vs DMSO is 105% (inactive) in assay [2] and 99.4% (inactive) in assay [4]. Moreover, the percent response of DMSO control in [3] is 96% (inactive). Also, the GFP response, % of DMSO in assay [5] was 106% (inactive). Moreover, in assay [6], the double positive events was determined as 63.2%. Further, the vesicle binding response in [6] was 161% (inactive). Besides, the inhibition (usually the drop in the measured response relative to a control, in per cent) in assay [7] is -3.18% (inactive); in assay [11], -15.4% (inactive); in assay [15] it was 11% (inactive). Also, the superoxide response (% of plate) in [8] was 84.9% (inactive). Moreover, in assay [9], the aptamer binding inhibition was 8% (inactive). For the same molecule, the response in assay [10] is 17.8% (inactive); in assay [12], 1.51% (inactive). The binding (% of control) in assay [13] is 102% (inactive). Besides, the efflux inhibition (fraction of control) in assay [14] is -0.12 (inactive). The differentiation response in assay [16] is 0% (inactive).
As to `CC(NC(=O)c1ccc(N2CCNCC2)c([N+](=O)[O-])c1)C12CC3CC(CC(C3)C1)C2` (stereo not given), in assay [1], the percent of DMSO control GFP is 92.8% (inactive). Besides, the GFP response vs DMSO is 111% (inactive) in [2] and 114% (inactive) in [4]. Moreover, the percent response of DMSO control in assay [3] was 101% (inactive). In [5], the GFP response, % of DMSO is 92.6% (inactive). Also, the double positive events in assay [6] is 56.9%. Besides, the vesicle binding response in assay [6] is 87.2% (inactive). Also, the inhibition in assay [7] was 9.13% (inactive); in [11], -4.72% (inactive); in [15] it was 7% (inactive). The superoxide response (% of plate) in assay [8] is 101% (inactive). Further, the aptamer binding inhibition in assay [9] is -1% (inactive). In addition, the figures for the response in [10] and in assay [12] were -1.73% (inactive) and 0.8% (inactive), respectively. Also, the binding (% of control) in assay [13] is 98.2% (inactive). Also, the efflux inhibition (fraction of control) in assay [14] is -0.1 (inactive). Moreover, the differentiation response in assay [16] is -23.2% (inactive).
`COc1ccc(/C=C\c2nc(=O)c3ccccc3o2)cc1`: the percent of DMSO control GFP in assay [1] was 111% (inactive). The GFP response vs DMSO in assay [2] was 100% (inactive); in assay [4], 81.5% (inactive). For the same molecule, the percent response of DMSO control in assay [3] was 101% (inactive). Moreover, the GFP response, % of DMSO in assay [5] was 96.7% (inactive). Further, in assay [6], the double positive events was 64.1%. The vesicle binding response in [6] was 360% (inactive). Besides, the inhibition in assay [7] is 6.81% (inactive); in assay [11], 0.71% (inactive); in assay [15], 3% (inactive). In assay [8], the superoxide response (% of plate) was 108% (inactive). Besides, in assay [9], the aptamer binding inhibition was 5% (inactive). Moreover, the response in [10] is 2.1% (inactive); in assay [12], 8.52% (inactive). Further, in assay [13], the binding (% of control) is 98% (inactive). The efflux inhibition (fraction of control) in assay [14] was -0.01 (inactive). Also, in [16], the differentiation response was 6.11% (inactive).
`CC1(C)CC(=O)C(C2=NC(C)(C)Cc3ccccc32)=C(O)C1`: the percent of DMSO control GFP in [1] is 103% (inactive). Besides, the GFP response vs DMSO was 100% (inactive) in assay [2] and 92.7% (inactive) in [4]. Besides, in assay [3], the percent response of DMSO control was 108% (inactive). Further, the GFP response, % of DMSO in [5] is 101% (inactive). In [6], the double positive events came out at 59.3%. Moreover, the vesicle binding response in assay [6] was 48.2% (inactive). Further, the figures for the inhibition in [7], in assay [11] and in assay [15] were -2.53% (inactive), 17.9% (inactive) and 13% (inactive), respectively. Further, the superoxide response (% of plate) in assay [8] was 103% (inactive). Further, the aptamer binding inhibition in assay [9] is 4% (inactive). Besides, the response in [10] was -9.99% (inactive); in [12], 1.49% (inactive). Further, the binding (% of control) in assay [13] is 91.7% (inactive). Also, in assay [14], the efflux inhibition (fraction of control) was 0.14 (inactive). In [16], the differentiation response was -4.64% (inactive).
On to `CN(C)[C@@H]1C(=O)C(C(=O)NCN2CCCC2)=C(O)[C@@]2(O)C(=O)C3=C(O)c4c(O)cccc4[C@@](C)(O)C3CC12` (stereo not given in full), for which the percent of DMSO control GFP in assay [1] is 103% (inactive). Also, the GFP response vs DMSO in assay [2] was 119% (inactive); in assay [4], 95.7% (inactive). For the same molecule, the percent response of DMSO control in [3] was 112% (inactive). In assay [5], the GFP response, % of DMSO was 93.3% (inactive). For the same molecule, the double positive events in assay [6] amounted to 59%. The vesicle binding response in assay [6] was 145% (inactive). The inhibition in assay [7] is -45.9% (inactive); in assay [11], 94.1% (active); in assay [15], 8% (inactive). Besides, the superoxide response (% of plate) in assay [8] is 107% (inactive). For the same molecule, the aptamer binding inhibition in assay [9] is 92% (active). Also, the response in assay [10] was 12.3% (inactive); in [12], -6.79% (inactive). Besides, the binding (% of control) in assay [13] was 30.6% (active). The efflux inhibition (fraction of control) in assay [14] is -0.06 (inactive). Further, the differentiation response in [16] was 19.6% (inactive).
